Bioassay records as filed in PubChem BioAssay.
ALDH1A1 inh: blocks purified human ALDH1A1 activity | Purified ALDH1A1, NADH fluorescence, propionaldehyde substrate | Potency, µM (series often up to 75.3 µM), actives largely listed as inhibitors | 220,000 compounds, 7.3% hits | AID 1030; active = well fitted inhibition curve with a large enough effect, not every such curve was filed as active; inconclusive = small, poorly fitted or top-dose-only effect, or another doubt; inactive = no such curve, though single readings can be large or run the other way
Target sequence (P00352 whole entry, looked up): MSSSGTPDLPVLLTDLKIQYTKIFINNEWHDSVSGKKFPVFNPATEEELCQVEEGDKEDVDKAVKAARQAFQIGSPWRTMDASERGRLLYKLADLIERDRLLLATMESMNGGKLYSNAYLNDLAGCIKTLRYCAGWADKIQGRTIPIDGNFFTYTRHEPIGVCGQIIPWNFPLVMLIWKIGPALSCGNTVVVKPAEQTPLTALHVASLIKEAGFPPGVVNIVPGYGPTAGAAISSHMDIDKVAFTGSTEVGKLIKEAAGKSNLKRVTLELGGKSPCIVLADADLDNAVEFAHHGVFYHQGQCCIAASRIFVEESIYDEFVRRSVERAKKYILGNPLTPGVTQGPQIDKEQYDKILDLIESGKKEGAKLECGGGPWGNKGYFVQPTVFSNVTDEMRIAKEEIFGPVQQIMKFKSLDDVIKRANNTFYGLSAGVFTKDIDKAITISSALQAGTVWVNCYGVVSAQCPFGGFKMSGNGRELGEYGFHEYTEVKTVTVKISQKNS
IMPase Li cell: cell-permeable IMPase inhibitors with lithium potentiation; CHO-M1 cells, IP1 TR-FRET (IP-One), carbachol + lithium; 210,000 compounds, 0.35% hits; Potency, µM (top dose mostly 59.4 µM), most hits filed as inhibitors; AID 1457;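 note: IP1 builds up when IMPase is blocked and the TR-FRET signal falls; nearly all actives have a fitted effect of over 50% in size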
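Test compounds were applied to CHO-M1 cells previously cultured for 16–30 h at 2000 per well. A small lithium amount accompanied them; after 30 min at 37C, IP1 was quantified by TR-FRET.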
HPGD inh: HPGD (human) dehydrogenase inhibition; purified HPGD, NADH fluorescence kinetic, PGE2 substrate; Potency, µM, hits mostly inhibitors; P15428; 150,000 compounds, 4.3% hits; active = well fitted inhibition curve with a large enough effect, not every such curve was filed as active; inconclusive = small, poorly fitted or top-dose-only effect, or another doubt; inactive = no such curve, though single readings can be large or run the other way
Target sequence (P15428 whole entry, looked up): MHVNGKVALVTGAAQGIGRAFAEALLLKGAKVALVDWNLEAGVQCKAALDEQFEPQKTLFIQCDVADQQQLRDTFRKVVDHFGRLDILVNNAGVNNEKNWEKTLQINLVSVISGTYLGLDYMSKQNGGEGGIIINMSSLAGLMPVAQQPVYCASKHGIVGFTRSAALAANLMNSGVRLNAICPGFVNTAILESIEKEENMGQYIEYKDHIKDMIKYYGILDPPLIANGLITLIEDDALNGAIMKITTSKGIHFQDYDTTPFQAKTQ
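NADH formation kinetics: reaction with 30 uM PGE2 and 1 mM NAD+ (final), 20 nM enzyme, Tris-HCl pH 8 with Tween 20, after 15 min compound preincubation at room temperature. Fluorescence change, last versus first of five reads.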
Lamin A splicing: modulators of lamin A splicing; HeLa LMNA splicing GFP/RFP minigene ratio, 48 h; Potency, µM (highest dose often 46.1 µM), usual class: inhibitors; 200,000 compounds, 0.01% hits; active = well fitted inhibition curve with a large enough effect in the signal ratio, with a control signal flat, not every such curve was filed as active; inconclusive = small, poorly fitted or top-dose-only effect, or effect the other way, or a change in a side signal; the % refers to the signal ratio
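S3 HeLa stable clones carrying a lamin A-EGFP splicing minigene plus DsRed2 were seeded at 600 cells/well in Opti-MEM with 2% FBS, pin-dosed and incubated 48 h at 37°C. Acumen cytometry (488 nm) gave the GFP/RFP total-intensity ratio.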
KinaseGlo FLuc: counter-screen: inhibitors of Kinase-Glo firefly luciferase | Q27757 | Kinase-Glo luciferase, ATP luminescence, 8 min | Potency, µM (titrated, usually from 38.3 µM), hits mostly inhibitors | 200,000 compounds, 0.28% hits | AID 1379; note: nearly all actives have a fitted effect of over 60% in size
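Recombinant Kinase-Glo luciferase, 10 uM ATP (linear range), luciferin; imidazole pH 7.2 / KCl / MgCl2 / Tween / BSA buffer; 8 min RT; luminescence.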
A number is an active result; [ ] = dose if it differs, or a comment. The list is not random: actives were taken first. Their share in the collection is about 9%. Unless noted, calls come from the whole dose curve; as a rule, active = well fitted curve in the direction sought with a large enough effect; inconclusive = small, poorly fitted or top-dose-only effect, or another doubt; inactive = no such curve, though single readings can be large; an effect the other way counts as inactive or inconclusive.

What do the screens show for `CN(C)c1ccc(NC(=S)c2ccccn2)cc1`?
ALDH1A1 inh: inconclusive; IMPase Li cell: inactive; HPGD inh: 25µM; Lamin A splicing: inconclusive; KinaseGlo FLuc: 13µM

How did O=C(O)c1cc(-c2ccncc2)nc2ccccc12 do in these assays?
ALDH1A1 inh: inactive[13.5 µM]; IMPase Li cell: inactive; HPGD inh: inactive; KinaseGlo FLuc: inactive[7.66 µM]

Results for O=[N+]([O-])c1cc(/C=N/O)ccc1N1CCCC1 ?
ALDH1A1 inh: 11µM; IMPase Li cell: inactive; Lamin A splicing: inconclusive; KinaseGlo FLuc: inactive

Results for Cc1ccc2oc(Nc3nc(C)c(C)c(C)n3)nc2c1 ?
ALDH1A1 inh: inactive

How did O=Cc1ccc(-n2cccn2)cc1 do in these assays?
ALDH1A1 inh: inconclusive; IMPase Li cell: inactive; KinaseGlo FLuc: inactive

Results for CCN1CCN(c2oc(-c3ccc(COc4ccc(OC)cc4)o3)nc2C#N)CC1 ?
Lamin A splicing: inactive

Results for CCOC(=O)c1sc(=S)n(C)c1NC(=O)c1ccc(F)cc1 ?
ALDH1A1 inh: 2.5µM; IMPase Li cell: inactive; HPGD inh: 7.9µM; Lamin A splicing: inactive; KinaseGlo FLuc: inactive

What do the screens show for `Cc1ccc2c(CC(=O)OC(C)C(=O)NCc3ccc4c(c3)OCO4)coc2c1` (centres undefined)?
ALDH1A1 inh: inactive; IMPase Li cell: inactive; HPGD inh: 14µM; Lamin A splicing: inactive; KinaseGlo FLuc: inactive

What do the screens show for `COc1ccc2cc(CN(CC3COCCO3)S(=O)(=O)c3ccc(Cl)cc3)c(=O)[nH]c2c1` (centres undefined)?
ALDH1A1 inh: inconclusive; IMPase Li cell: 7.1µM; HPGD inh: inactive; Lamin A splicing: inactive; KinaseGlo FLuc: inactive

Results for NC(=S)NNC(=O)Nc1cccc(Cl)c1 ?
ALDH1A1 inh: inactive; IMPase Li cell: inactive; HPGD inh: inactive; Lamin A splicing: inactive; KinaseGlo FLuc: inactive

How did O=C(Cn1cccc1)NC1CCCCCC1 do in these assays?
ALDH1A1 inh: inactive; IMPase Li cell: inactive; HPGD inh: 14.1µM; Lamin A splicing: inactive; KinaseGlo FLuc: inactive

Results for Cc1cc(-c2csc(NCc3ccccc3)n2)c(C)n1C ?
ALDH1A1 inh: 20µM; IMPase Li cell: inactive; Lamin A splicing: inactive; KinaseGlo FLuc: inactive

How did S=C(Nc1cccc(Cl)c1Cl)Nn1cnnc1 do in these assays?
ALDH1A1 inh: 2.8µM; IMPase Li cell: inactive; HPGD inh: 25µM; Lamin A splicing: inactive; KinaseGlo FLuc: inactive

Results for COc1ccc(-c2noc(CN3CCOCC3)n2)cc1OC ?
ALDH1A1 inh: 22.4µM; IMPase Li cell: inactive; HPGD inh: inactive; Lamin A splicing: inactive; KinaseGlo FLuc: inactive

What do the screens show for `Cc1ccnc(SCC(=O)c2cccc([N+](=O)[O-])c2)n1`?
ALDH1A1 inh: 32µM; IMPase Li cell: inactive; HPGD inh: inactive; Lamin A splicing: inactive; KinaseGlo FLuc: inactive

What do the screens show for `CC(=O)Nc1ccc(-c2cc(NC(C)=O)n(-c3ccccc3)n2)cc1`?
ALDH1A1 inh: inactive; Lamin A splicing: inactive

How did NNC(=O)c1sc(-c2ccccc2)cc1N do in these assays?
ALDH1A1 inh: 28.2µM; IMPase Li cell: inactive; Lamin A splicing: inactive; KinaseGlo FLuc: inactive

What do the screens show for `Cc1ccc2[nH]c3c(c2c1)CN(C(=O)CN1CCN(c2ccccn2)CC1)CC3`?
ALDH1A1 inh: 10µM; IMPase Li cell: inactive; HPGD inh: inactive; Lamin A splicing: inactive; KinaseGlo FLuc: inactive

Results for O=S(=O)(NC1=NCCCCC1)c1ccc2ccccc2c1 ?
ALDH1A1 inh: inactive; IMPase Li cell: inactive; HPGD inh: inactive; Lamin A splicing: inactive; KinaseGlo FLuc: inactive

Results for N#Cc1c(NC(=O)c2ccccc2)sc2c1CCCCC2 ?
ALDH1A1 inh: inconclusive; IMPase Li cell: inactive; HPGD inh: inconclusive; Lamin A splicing: inactive; KinaseGlo FLuc: inactive

How did C[C@H](N)c1nnc(SCc2ccc(Cl)cc2Cl)o1 do in these assays?
ALDH1A1 inh: inactive; IMPase Li cell: inactive; HPGD inh: inactive; Lamin A splicing: inactive; KinaseGlo FLuc: inactive

What do the screens show for `O=C(N1CCCCC1)N1CCN(S(=O)(=O)c2ccc(Cl)cc2)CC1`?
ALDH1A1 inh: inactive; IMPase Li cell: inactive; Lamin A splicing: inconclusive; KinaseGlo FLuc: inactive

How did CCN(CC)CCNC(=O)COc1ccc(Cl)cc1Cl do in these assays?
ALDH1A1 inh: inactive; IMPase Li cell: inactive; HPGD inh: inactive; Lamin A splicing: inactive; KinaseGlo FLuc: inactive

What do the screens show for `COc1ccc(CC(=O)NC2CC(=O)N(c3cccc(F)c3)C2)cc1` (centres undefined)?
Lamin A splicing: inactive

What do the screens show for `CC(=O)Nc1ccc(S(=O)(=O)N2CCc3nc(COc4ccccc4)c4c(c3C2)CO[C@@H](C)C4)cc1`?
ALDH1A1 inh: inactive[13.5 µM]; IMPase Li cell: inactive; HPGD inh: inactive; Lamin A splicing: inactive[9.22 µM]; KinaseGlo FLuc: inactive[7.66 µM]

Results for COC(=O)c1sccc1NC(=O)CN(C)NS(=O)(=O)c1ccc([N+](=O)[O-])cc1 ?
ALDH1A1 inh: 1.6µM; IMPase Li cell: inactive; HPGD inh: inactive; Lamin A splicing: inactive; KinaseGlo FLuc: inactive

How did CCOc1cccc(C(=O)Nc2nnc(-c3ccco3)s2)c1 do in these assays?
ALDH1A1 inh: inconclusive; IMPase Li cell: inactive; HPGD inh: inconclusive; Lamin A splicing: inactive; KinaseGlo FLuc: inactive

How did Fc1ccc(Nc2nc(-c3ccncc3)cs2)cc1 do in these assays?
ALDH1A1 inh: inactive; IMPase Li cell: inactive; Lamin A splicing: inconclusive; KinaseGlo FLuc: inactive

What do the screens show for `S=C(Nc1ccc(Cl)cc1Cl)Nn1cnnc1`?
ALDH1A1 inh: inactive; IMPase Li cell: inactive; HPGD inh: 7.9µM; Lamin A splicing: inactive; KinaseGlo FLuc: inactive

What do the screens show for `CCN(CC)CCCNC(=O)c1ccc(N2CCCCC2)c(NS(=O)(=O)c2ccc(C)cc2)c1`?
ALDH1A1 inh: 14µM; IMPase Li cell: inactive; KinaseGlo FLuc: inactive

Results for CCOC(=O)c1c(NC(=O)c2cccs2)sc2c1CC(C)(C)OC2 ?
ALDH1A1 inh: inconclusive; IMPase Li cell: inactive; HPGD inh: inconclusive; Lamin A splicing: inconclusive; KinaseGlo FLuc: inactive

Results for O=Cc1cnc(N2CCN(c3ccccc3)CC2)s1 ?
ALDH1A1 inh: 3.98µM; IMPase Li cell: inactive; KinaseGlo FLuc: inactive

What do the screens show for `Cc1cccc(CNc2ncnc3ccc(-c4c(C)noc4C)cc23)c1`?
ALDH1A1 inh: inactive; IMPase Li cell: inactive; HPGD inh: 13µM; Lamin A splicing: inconclusive; KinaseGlo FLuc: inactive

What do the screens show for `Cc1ccc(C2=Nc3ccccc3N(CC(=O)Nc3cccc(F)c3)C(=O)C2)cc1C`?
Lamin A splicing: inactive

How did Cc1nnc(Sc2cc(C(=O)NCc3ccco3)c3ccccc3n2)s1 do in these assays?
ALDH1A1 inh: inconclusive; IMPase Li cell: inactive; HPGD inh: 2.24µM; Lamin A splicing: inconclusive; KinaseGlo FLuc: inactive
